Test results: PubChem BioAssay (Tox21)
Where “and” joins values, the source holds several entries; their conditions need not be identical. Identical values can stand only once. Records with an inconclusive call do not appear. Entries that show only a call come without a potency. A structure can be active in one record and inactive in another. Calls of active or inactive are those of the source. Calls follow the shape of the dose curve; as a rule, active = well fitted curve in the direction sought with a large enough effect in the repeat runs; inconclusive = weak or mixed curves; inactive = no such curve, though single readings can be large; an effect the other way counts as inactive or inconclusive.

Columns and labels:
[1] = A CellTox Green Cytotoxicity Assay to monitor cytotoxicity in HEK293 cells - 40 hour (AID 1224871); also: nearly all actives have a fitted effect of over 45% in size; also: potency is read from the fitted curve at half-maximal effect
Method in brief: (§1)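 Tox21 screen in HEK293: membrane-impermeant cyanine dye fluoresces on binding dead-cell DNA; compound pinned 5 h post-seeding, plates held at 37 C, signal read repeatedly through 40 h.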

[2] = qHTS RealTime-Glo MT Cell Viability Assay in HEK293 cells - 16 hour (AID 1224872); also: top concentration of the series differs between compounds; nearly all actives have a fitted effect of over 50% in size
Method in brief: (§2)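 HEK293 cells were seeded at 600 cells/well together with NanoLuc luciferase and cell-permeant prosubstrate, preincubated 5 h at 37 C/5% CO2, then given compound in DMSO by pintool. Luminescence from viable-cell prosubstrate reduction was read repeatedly over 40 h.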

[3] = qHTS RealTime-Glo MT Cell Viability Assay in HepG2 cells - 8 hour (AID 1224873); also: nearly all actives have a fitted effect of over 55% in size
Method in brief: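 HepG2 cells (600/well) mixed with RealTime-Glo MT reagent, settled 5 h at 37 C/5% CO2 before compound addition. Nonlytic NanoLuc luminescence from viable-cell prosubstrate reduction read repeatedly during 40 h treatment at 37 C.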

[4] = qHTS RealTime-Glo MT Cell Viability Assay in HEK293 cells - 40 hour (AID 1224874); details: RealTime-Glo luminescence; max response: stronger effect = lower value; also: nearly all actives have a fitted effect of over 50% in size
Method in brief: (§3)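 HEK293 + NanoLuc + prosubstrate, 600 cells/well; 5 h, 37 C/5% CO2; compound 23 nL in DMSO by pintool; 37 C; luminescence read at 0, 8, 16, 24, 32 and 40 h time points.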

[5] = A CellTox Green Cytotoxicity Assay to monitor cytotoxicity in HEK293 cells - 24 hour (AID 1224875); also: series mostly up to about 77 µM; nearly all actives have a fitted effect of over 45% in size
Method in brief: as §1

[6] = A CellTox Green Cytotoxicity Assay to monitor cytotoxicity in HepG2 cells - 16 hour (AID 1224876); also: nearly all actives have a fitted effect of over 45% in size
Method in brief: (§4)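 Measurements at 0, 8, 16, 24, 32 and 40 h of treatment captured CellTox Green fluorescence in HepG2 cells that had been co-plated with reagent and preincubated 5 h at 37 C/5% CO2.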

[7] = qHTS RealTime-Glo MT Cell Viability Assay in HepG2 cells - 32 hour (AID 1224877); also: nearly all actives have a fitted effect of over 55% in size
Method in brief: (§5)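 HepG2 cells were seeded at 600 cells/well together with NanoLuc luciferase and a cell-permeant prosubstrate, preincubated 5 h at 37 C/5% CO2, then pin-dosed with compounds in DMSO. Nonlytic luminescence from viable cells was read at each time point.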

[8] = A CellTox Green Cytotoxicity Assay to monitor cytotoxicity in HepG2 cells - 24 hour (AID 1224878); also: nearly all actives have a fitted effect of over 45% in size
Method in brief: as §4

[9] = A CellTox Green Cytotoxicity Assay to monitor cytotoxicity in HepG2 cells - 40 hour (AID 1224879); also: nearly all actives have a fitted effect of over 40% in size
Method in brief: as §4

[10] = qHTS RealTime-Glo MT Cell Viability Assay in HEK293 cells - 0 hour (AID 1224880)
Method in brief: as §3

[11] = A CellTox Green Cytotoxicity Assay to monitor cytotoxicity in HEK293 cells - 32 hour (AID 1224881); also: nearly all actives have a fitted effect of over 40% in size
Method in brief: as §1

[12] = A CellTox Green Cytotoxicity Assay to monitor cytotoxicity in HepG2 cells - 0 hour (AID 1224882); also: nearly all actives have a fitted effect of over 35% in size
Method in brief: as §4

[13] = A CellTox Green Cytotoxicity Assay to monitor cytotoxicity in HepG2 cells - 32 hour (AID 1224883); also: nearly all actives have a fitted effect of over 50% in size
Method in brief: as §4

[14] = A CellTox Green Cytotoxicity Assay to monitor cytotoxicity in HEK293 cells - 8 hour (AID 1224884); also: nearly all actives have a fitted effect of over 35% in size
Method in brief: as §1

[15] = qHTS RealTime-Glo MT Cell Viability Assay in HepG2 cells - 16 hour (AID 1224885); also: nearly all actives have a fitted effect of over 50% in size
Method in brief: as §5

[16] = qHTS RealTime-Glo MT Cell Viability Assay in HEK293 cells - 24 hour (AID 1224886)
Method in brief: as §2

[17] = A CellTox Green Cytotoxicity Assay to monitor cytotoxicity in HEK293 cells - 16 hour (AID 1224888); also: nearly all actives have a fitted effect of over 35% in size
Method in brief: as §1

[18] = qHTS RealTime-Glo MT Cell Viability Assay in HepG2 cells - 0 hour (AID 1224889); also: nearly all actives have a fitted effect of over 50% in size
Method in brief: as §5

[19] = A CellTox Green Cytotoxicity Assay to monitor cytotoxicity in HepG2 cells - 8 hour (AID 1224890); also: nearly all actives have a fitted effect of over 45% in size
Method in brief: as §4

[20] = qHTS RealTime-Glo MT Cell Viability Assay in HEK293 cells - 8 hour (AID 1224887)
Method in brief: as §3

| Compound | Potency [1] | Potency [2] | Potency [3] | max response [4] | Potency [5] | Potency [6] | Potency [7] | Potency [8] | Potency [9] | Potency [10] | Potency [11] | Potency [12] | Potency [13] | Potency [14] | Potency [15] | Potency [16] | Potency [17] | Potency [18] | Potency [19] | Potency [20] |
| --- | --- | --- | --- | --- | --- | --- | --- | --- | --- | --- | --- | --- | --- | --- | --- | --- | --- | --- | --- | --- |
| Cc1ccncc1 | inactive | inactive | inactive | 1.94% (inactive) and -1.5% (inactive) | inactive | inactive | inactive | inactive | inactive | inactive | inactive | inactive | inactive | inactive | inactive | inactive | inactive | inactive | inactive | – |
| O=C(NCC1CCCCN1)c1cc(OCC(F)(F)F)ccc1OCC(F)(F)F (stereo not given) | inactive | inactive | inactive | – | inactive | inactive | inactive | inactive | inactive | inactive | inactive | inactive | inactive | inactive | inactive | inactive | inactive | inactive | inactive | inactive |
| CCCCCCCC(=O)O | inactive | inactive | inactive | 3.06% (inactive) and 7% (inactive) | inactive | inactive | inactive | inactive | inactive | inactive | inactive | inactive | inactive | inactive | inactive | inactive | inactive | inactive | inactive | – |
| CC(COCC(C)OC(=O)c1ccccc1)OC(=O)c1ccccc1 (stereo not given) | inactive | – | inactive | – | inactive | inactive | inactive | inactive | inactive | inactive | inactive | inactive | inactive | inactive | inactive | – | inactive | inactive | inactive | – |
| CC(=O)C(C)C | inactive | inactive | inactive | 9.65% (inactive) | inactive | inactive | inactive | inactive | inactive | inactive | inactive | inactive | inactive | inactive | inactive | inactive | inactive | inactive | inactive | – |
| CC(C)(C)NC[C@H](O)COc1nsnc1N1CCOCC1 | inactive and 3.38 µM (active) | inactive | inactive | -0.31% (inactive) and -1.2% (inactive) | inactive | inactive | inactive | inactive | inactive | inactive | inactive | inactive | inactive | inactive | inactive | inactive | inactive | inactive | inactive | – |
| Brc1ccc(Oc2ccc(Br)cc2)cc1 | inactive | inactive | inactive | -1.97% (inactive) and -5.7% (inactive) | inactive | inactive | inactive | inactive | inactive | inactive | inactive | inactive | inactive | inactive | inactive | inactive | inactive | inactive | inactive | – |
| CCCCCNCCCCC | inactive | inactive | inactive | 4.14% (inactive) and 0.383% (inactive) | inactive | inactive | inactive | inactive | inactive | inactive | inactive | inactive | inactive | inactive | inactive | inactive | inactive | inactive | inactive | – |
| CCCCC(CC)COC(=O)c1ccc(C(=O)OCC(CC)CCCC)cc1 (stereo not given) | inactive | inactive | inactive | 10.3% (inactive) and 17.5% (inactive) | inactive | inactive | inactive | inactive | inactive | inactive | inactive | inactive | inactive | inactive | inactive | inactive | inactive | inactive | inactive | – |
| O=C(O)Cc1c[nH]c2ccccc12 | inactive | inactive | inactive | 12.4% (inactive) and 16.9% (inactive) | inactive | inactive | inactive | inactive | inactive | inactive | inactive | inactive | inactive | inactive | inactive | inactive | inactive | inactive | inactive | – |
| CCOC(=O)CC(=O)OCC | inactive | inactive | inactive | 5.3% (inactive) and 0.825% (inactive) | inactive | inactive | inactive | inactive | inactive | inactive | inactive | inactive | inactive | inactive | inactive | inactive | inactive | inactive | inactive | – |
| COc1c2ccoc2cc2oc(=O)ccc12 | inactive | inactive | inactive | -25.5% (inactive) and -38.4% (inactive) | inactive | inactive | inactive | inactive | inactive | inactive | inactive | inactive | inactive | inactive | inactive | inactive | inactive | inactive | inactive | – |
